Screening data from PubChem.
Hits are enriched below; roughly 3.5% of the tested compounds scored in any of these assays.
MITF inh: human MITF inhibition, primary screen | O75030 | AlphaScreen MITF homodimerization, bead proximity signal | inhibition, % at 2.6 µM | 0.91% of 650,000 active; in the data active = inhibition above about 50%
FBW7 activator: human FBW7 E3 ligase activation, primary screen; AlphaScreen FBW7–phospho-cyclin E peptide binding, activator screen; 0.13% of 650,000 active; normalized activity (activation), % at 26.1 µM; Q969H0; in the data active = normalized activity above about 1.9%;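 note: purified mutant Fbw7 with reduced substrate affinity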
GPR151 ag: activates the human receptor GPR151; Q8TDV0; PathHunter beta-arrestin GPR151 cells, luminescence; activation, % at 11.2 µM; 1% of 650,000 active; AID 1508602; in the data active = activation above about 4.9%
Target sequence (Q8TDV0 whole entry, looked up): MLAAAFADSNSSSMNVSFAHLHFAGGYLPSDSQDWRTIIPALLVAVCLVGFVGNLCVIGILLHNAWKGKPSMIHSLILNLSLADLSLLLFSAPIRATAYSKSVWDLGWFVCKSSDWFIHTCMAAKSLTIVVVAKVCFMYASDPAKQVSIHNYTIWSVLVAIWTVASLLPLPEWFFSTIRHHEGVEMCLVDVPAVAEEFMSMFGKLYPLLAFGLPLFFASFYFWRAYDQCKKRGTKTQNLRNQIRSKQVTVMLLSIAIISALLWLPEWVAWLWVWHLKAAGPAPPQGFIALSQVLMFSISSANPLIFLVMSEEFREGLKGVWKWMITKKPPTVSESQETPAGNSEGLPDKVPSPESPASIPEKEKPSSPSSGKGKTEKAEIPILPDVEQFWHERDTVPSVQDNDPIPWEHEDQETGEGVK
TEAD-YAP inh: TEAD-YAP interaction inhibition; inhibition, % at 9.12 µM; 1.4% of 640,000 active; HEK-TIYL cells, TEAD-Gal4/YAP UAS-luciferase luminescence; in the data active = inhibition above about 32%
Hits are given with their value; n = inactive.

SMILES	MITF inh	FBW7 activator	GPR151 ag	TEAD-YAP inh
Cn1c(/C=N/Nc2nc3ccccc3[nH]2)nc2ccccc21	n	n	n	39.5
Oc1c(C(c2ccc(Br)cc2)N2CCOCC2)ccc2cccnc12 (stereo not drawn)	n	n	n	73
COCC(C)n1c(C)cc(C(=O)COC(=O)c2cccc(C)c2C)c1C (stereo not drawn)	n	n	n	46
CSc1nc2c(c(=O)[nH]c(=O)n2C)n1CCSc1nc2ccccc2s1	n	n	n	36.8
CCOc1cc(C=C2C(=O)NC(=S)NC2=O)ccc1OCC(=O)O	70.5	n	n	n
CC1(C)Cc2ccccc2-c2[nH][nH]c(=O)c21	n	n	n	37
CN(C)c1cccc(Nc2ccnc3c(-c4ccsc4)cnn23)c1	n	n	n	n
O=C(Nc1cccc(Cl)c1)c1ccc2c(=O)n(-c3ccccc3)c(SCc3nc4ccccc4[nH]3)nc2c1	n	n	n	n
CC(=O)c1cccc(-c2nc(C)cc(Nc3ccc(N4CCOCC4)cc3)n2)c1	n	n	n	n
Cc1ccn2c(C(=O)NC(C)C)c(-c3ccccc3)nc2c1	n	n	n	n
CN(CCc1ccccn1)Cc1ccc2c(c1)CN(Cc1cccs1)CCO2	n	n	n	n
COc1ccccc1Nc1nc(C2(C)CC(CC(C)C)C(=O)O2)cs1 (stereo not drawn)	n	n	n	55
c1ccc(CNc2nc3nonc3nc2N2CCC(OCc3cccnc3)CC2)cc1	n	n	n	n
COc1ccc(C(=O)Nc2cccc(-c3nc4ncccc4o3)c2C)cc1[N+](=O)[O-]	n	n	n	n
Cc1ncn(-c2ccc(Nc3ncc4cccc(-c5cn[nH]c5C)c4n3)cc2)n1	n	n	n	45.4
CCOc1ccc(C(=O)N(Cc2nc(-c3ccc(C)cc3)no2)C(C)C)cc1	n	n	n	n
COc1ccc(N(CC(=O)c2ccc(C3CCCCC3)cc2)C2=NCCCCC2)c(OC)c1	n	n	n	55
O=S(=O)(c1ccc(F)cc1)N(CCCN1CCOCC1)Cc1cccs1	n	n	n	n
CC(C)(C)Nc1ncnc2c1cnn2-c1ccccc1	n	n	n	45
O=C1NC(=O)C(=Cc2cccc(OS(=O)(=O)c3ccc(Cl)cc3)c2)C(=O)N1	n	n	n	n
C/C(=C\c1ccccc1)CN1CCC(C(=O)N2CCCC2)CC1	n	n	n	n
CN1/C(=C/C(=C/c2sc3ccccc3[n+]2C)C2CCC2)Sc2ccccc21	n	n	n	72
CCN1CCN(c2ncn(-c3ccc(Nc4nccc(-c5cncc(N6CCOCC6)c5)n4)cc3)n2)CC1	n	n	n	59.8
O=C(O)c1ccccc1/C=N/Nc1nc2ccccc2s1	n	n	n	94
COC(=O)c1cc2c(cc1NC(=O)c1cccc3c1SCCC3=O)OCO2	n	n	n	51
SMILES	MITF inh	FBW7 activator	GPR151 ag	TEAD-YAP inh
COc1ccc(S(=O)(=O)N2c3ccc(Cl)cc3C(C)=CC2(C)C)cc1	n	n	n	58
CCOc1ccc(NC(=O)/C(C#N)=C/c2cn(CC(=O)NCCOC)c3ccccc23)cc1	n	n	n	n
CCC1(CCC(=O)N2CCCOc3c(cccc3OC)C2)CCC(=O)N1 (stereo not drawn)	n	n	n	n
O=C(CN1Cc2ccccc2OC(c2ccccc2F)C1)NC1CCC(O)CC1 (stereo not drawn)	n	n	n	n
COC(=O)c1[nH]c2c(c1C)C(=O)CC(c1ccc(C)cc1)C2 (stereo not drawn)	n	n	n	n
COc1ccc(S(=O)(=O)N2CCN(Cc3ccccc3F)CC2)cc1	n	n	n	n
COc1ccc(OC)c(/C=C2\N=C(c3ccccc3OC)OC2=O)c1	n	n	n	n
CC(=O)c1c(C)[nH]c(C(=O)OCC(=O)Nc2nc(-c3ccc(C)cc3)cs2)c1C	n	n	n	37
NC(=O)c1cc(Cc2ccccc2)sc1NC(=O)Cc1ccc([N+](=O)[O-])cc1	n	n	n	n
Cc1ccc(N(Cc2ccc(N)cc2)C(=O)c2cccnc2)cc1	n	n	n	n
O=C1CCCN1CCCNc1nc(Nc2nccc3ccccc23)nc2c1ncn2-c1ccsc1	n	n	n	59
O=C(Nc1ccc(Br)cc1)c1cc(-c2ccccc2)nc2ccc(Cl)cc12	n	n	n	n
Oc1ccc(-c2cnn3c(N4CCC(O)CC4)ccnc23)cc1	n	n	n	51.5
COCCNC(=O)/C(C#N)=C/c1ccccc1OCc1ccccc1	n	n	n	n
O=c1c2nccnc2[nH]c(=S)n1Cc1ccco1	n	n	n	n
Oc1c(C(c2ccc(F)cc2)N2CCCC2)ccc2cccnc12 (stereo not drawn)	n	n	n	80
CC(C)n1cnc2c(Nc3ccccc3)nc(Nc3cnccn3)nc21	n	n	n	n
COc1ccc(C2Nc3ccccc3C(=O)N2c2ccc3ccccc3c2)cc1 (stereo not drawn)	n	n	n	64
O=C(CN1C(=O)/C(=C\c2ccccc2Br)Oc2ccccc21)NC1CCCC1	n	n	n	57.2
Cc1sc(NC(=O)c2ccco2)c(C(c2cccnc2)N2CCN(c3ccccc3F)CC2)c1C (stereo not drawn)	n	n	n	37
CCCC(=O)NC(c1ccccc1OC)c1ccc2cccnc2c1O (stereo not drawn)	n	n	n	76.2
CC(=O)Nc1cccc(-c2nnc(SCC(=O)Nc3ccccc3)n2C)c1	n	n	n	n
CCOc1ccc(-c2cn3ccsc3n2)cc1	n	n	n	43
Cc1ncoc1C(=O)N1CCC(Oc2ccc(C(=O)NCCc3ccccc3)cc2)CC1	n	n	n	49.5
Cc1nn(C)c(C)c1-c1nc(NCCCN2CCCC2=O)c2ncn(-c3ccccc3)c2n1	n	n	n	n
SMILES	MITF inh	FBW7 activator	GPR151 ag	TEAD-YAP inh
O=C1NN(c2ccccc2)C(=O)/C1=C/c1ccc([N+](=O)[O-])o1	78.6	n	n	n
CCOc1cccc(N2C(=O)CC(N3CCN(c4ccccn4)CC3)C2=O)c1 (stereo not drawn)	n	n	n	n
COc1ccc(C2=Nn3c(nnc3-c3ccc(OC)cc3)SC2)cc1	n	n	n	49.3
Cc1ccc(Nc2nc(-c3ccc(O)cc3)cs2)nc1	n	n	n	33
O=C(NCc1ccc(F)cc1)c1nn2c(c1Cl)NC(c1ccco1)CC2C(F)(F)F (stereo not drawn)	n	n	n	n
CCOCCOC(=O)c1[nH]c2c(c1C)C(=O)CC(c1cc(OC)ccc1OC)C2 (stereo not drawn)	n	n	n	45
CCOC(=O)Cc1csc(NC(=O)CCCOc2ccc(C)cc2C)n1	n	n	n	n
O=C(Nc1nnc(-c2ccc3c(c2)OCCO3)o1)c1ccccc1Br	n	n	n	68
N#Cc1cccc(NC(=O)C[n+]2c(N)sc3ccc4ccccc4c32)c1	n	n	n	43
